Source: PubChem (National Center for Advancing Translational Sciences (NCATS))
Only some compounds are listed: those with a hit (about 6.1% of all), similar ones and a draw of the others.
D3 antag: D3 dopamine receptor (human) antagonism. P35462. D3R cells, DiscoveRx beta-arrestin luminescence, antagonist mode; stronger effect = lower value. max response, negative = inhibition, %. hit rate 2.5% among 360,000. AID 652054; in the data active means max response below about -50%; inconclusive means no clear call, values can overlap the other calls
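Cells expressing the human receptor were seeded at 1500 cells/well, incubated overnight at 37 degrees C in 5% CO2, then exposed to library compounds with dopamine controls for 90 minutes at 37 degrees C before luminescent detection.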
D1 agonist: agonists of human D1 dopamine receptor. P21728. HEK293 T-REx D1 cells, calcium flux, agonist mode. activation, % at 2 µM. hit rate 1% among 360,000. AID 504660; in the data active means activation above about 30%
Target sequence (P21728 whole entry, looked up): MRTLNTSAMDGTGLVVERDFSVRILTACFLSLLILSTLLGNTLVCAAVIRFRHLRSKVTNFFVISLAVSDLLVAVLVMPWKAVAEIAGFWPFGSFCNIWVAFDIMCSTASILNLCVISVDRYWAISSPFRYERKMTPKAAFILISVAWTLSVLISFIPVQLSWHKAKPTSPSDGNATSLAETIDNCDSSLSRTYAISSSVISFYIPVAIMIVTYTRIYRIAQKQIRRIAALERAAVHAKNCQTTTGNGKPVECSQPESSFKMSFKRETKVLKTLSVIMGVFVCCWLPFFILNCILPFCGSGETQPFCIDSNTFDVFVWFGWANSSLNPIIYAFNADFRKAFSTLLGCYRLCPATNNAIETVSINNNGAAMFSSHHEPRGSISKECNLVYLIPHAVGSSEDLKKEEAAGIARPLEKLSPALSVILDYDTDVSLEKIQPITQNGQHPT
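Agonism was scored from calcium flux recorded over 180 s (1 read/s) after pintool compound addition, following a 10-cycle baseline. Cells were inducible force-coupled HEK293 TREx D1, plated overnight at 30 C and loaded with no-wash calcium dye.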
DRD3 agonist: agonists of human D3 dopamine receptor; P35462; D3R DiscoveRx beta-arrestin cells, luminescence, 90 min; max activation, %; hit rate 0.58% among 410,000; AID 652048; in the data active means max activation above about 30%
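Cells at 1500/well, incubated overnight, then treated with pinned compounds (dopamine as control) for 90 min at 37 degrees C. DiscoveRx reagent added for 30 - 60 minutes at room temperature; luminescence read.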
D1 antag: blocks dopamine activation of the human D1 receptor. activity change, negative = inhibition, % at 10 µM. P21728. hit rate 3.2% among 360,000. HEK293 TREx D1 cells, calcium flux, dopamine EC80; stronger effect = lower value; in the data active means activity change below about -30%
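Inducible Hek293 Trex D1 cells (tetracycline, overnight, 30 C). Calcium dye 30–90 min RT. Antagonist mode: EC80 dopamine added after 180 s compound read.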
D1 PAM: potentiators of human D1 dopamine receptor; AID 504651; potentiation, % at 10 µM; HEK293 TREx D1 cells, calcium flux, dopamine EC20 potentiation; P21728; hit rate 0.036% among 360,000; in the data active means potentiation above about 30%
Large screens that a line does not name were inactive.

Cc1ccc(CCNC(=O)c2cc(S(=O)(=O)N3CCCC3)cn2C)cc1	D3 antag -145
Cc1ccc2c(=O)n3c(nc2c1)C(Cc1ccc(O)cc1)NC(=O)c1cc2ccccc2cc1-3 (centres undefined)	none (no result: D1 agonist, D1 antag, D1 PAM)
O=C(NCc1ccc(F)cc1)C1CCCN1S(=O)(=O)c1ccccc1C(F)(F)F (centres undefined)	none
COC(=O)C1=C(N)Oc2cc(C)n(C)c(=O)c2C1c1ccc(Cl)c(Cl)c1 (centres undefined)	D1 antag -33
CCc1ccc(N2CC(C(=O)N/N=C/c3cc([N+](=O)[O-])ccc3O)CC2=O)cc1 (centres undefined)	D3 antag -63
CCOC(=O)c1[nH]cnc1C(=O)NC1CCN(C(=O)OC(C)(C)C)CC1	DRD3 agonist 33.8 (no result: D1 antag)
Cc1ccc2cc(NC(=O)c3ccc(C(C)(C)C)cc3)ccc2n1	none
OC[C@@H]1[C@@H](c2ccccc2)C(c2ccc(F)cc2)=NN1c1ccccc1	DRD3 agonist 37.7 (no result: D1 agonist, D1 antag, D1 PAM)
CCOc1ccc(/C=C/C(=O)Nc2ccc(C(N)=O)cc2)cc1OC	none
NCCOc1ccc(C2CCCCC2)cc1	D1 agonist 32.5
CCN(CC(=O)Nc1c(F)cccc1F)C(=O)Cc1ccc2c(c1)CCC2	D1 antag -34
COc1ccc(CNC/C=C/c2ccccc2)cc1	D3 antag -79.7
O=C(NC(=S)Nc1cccc(F)c1)c1cccc([N+](=O)[O-])c1	D3 antag -51
C/C(=N\NC(=S)NCC(C)(C)C)c1cc(F)cc(F)c1O	D3 antag -87.6, D1 antag -84.9
CCc1cccc(C)c1NC(=O)C1CC(=O)N(C2CCCC2)C1 (centres undefined)	D1 antag -46.1
CS(=O)(=O)N1CCC(C(=O)NCc2ccc(F)cc2)CC1	none
COCCNC(=O)CN(CCc1ccccc1)S(=O)(=O)c1ccc(Br)cc1	none
CCN(Cc1ccccc1)S(=O)(=O)c1ccc(F)c(C(=O)Nc2cc(C(F)(F)F)ccc2Cl)c1	D1 antag -30 (no result: D3 antag)
CC(=O)N1CCc2nc3sc(C(=O)c4ccc(F)cc4)c(N)c3c(C(F)(F)F)c2C1	D1 agonist 61 (no result: D3 antag)
CCc1cccc2c1Sc1ccccc1CC2N1CCNCC1 (centres undefined)	D3 antag -63 (no result: D1 agonist, D1 antag, D1 PAM)
O=C(COC(=O)c1ccc(S(=O)(=O)N2CCCCC2)cc1)Nc1ccccc1	D1 agonist 34 (no result: D1 PAM)
O=C(CCn1cccn1)Nc1ccc2c(c1)OCO2	none
CSc1ccc(CN(C)C(=O)c2cccc(S(=O)(=O)NCc3ccccc3)c2)cc1	D1 antag -33
Cc1cccnc1NC(=O)CCNS(=O)(=O)c1ccc2c(c1)c(=O)n(C)c(=O)n2C	none
O=C(Oc1cccc(C(=S)N2CCOCC2)c1)c1ccc([N+](=O)[O-])cc1[N+](=O)[O-]	D3 antag -51
COCC1CCCN(Cc2cn(-c3ccccc3F)nc2-c2cc(C)sc2C)C1 (centres undefined)	D3 antag -70.8
Cc1ccc(OC(C)C(=O)Nc2ccc(S(=O)(=O)N3CCOCC3)cc2)cc1 (centres undefined)	D1 agonist 39.1
O[C@@H](CNC[C@H](O)c1ccccc1)c1ccccc1	none
Cc1ccc2c(c1)C1CN(C)CCC1N2C(=O)c1cccc(S(=O)(=O)N(C)C)c1 (centres undefined)	none
Cc1ccc(SCc2[nH]nc3c2C2(CCSCC2)C(C#N)=C(N)O3)cc1	none
CCNC(=S)N(CCc1c(C)[nH]c2ccc(F)cc12)Cc1cccnc1	none
COc1ccc(C(CNC(=O)COc2ccc(C)c(C)c2)N2CCCCC2)cc1 (centres undefined)	D3 antag -100
CC[N+]1=C(C)C(C)(C)c2cc(C)ccc21	D1 antag -34
CCOCCn1ccc2c(OCC(=O)Nc3ccc(C(N)=O)cc3)cccc2c1=O	none (no result: D3 antag, D1 antag)
O=C(CN(c1ccc(Br)cc1)S(=O)(=O)c1ccc(Cl)c([N+](=O)[O-])c1)NCC1CCCO1 (centres undefined)	D3 antag inconclusive (no result: D1 agonist, D1 antag, D1 PAM)
CC(=Nc1ccc(C)cc1)c1sc2ccccc2c1O	D3 antag inconclusive, D1 agonist 61
CC(=O)Nc1cnc(NC(=O)c2cccc(F)c2)cc1C	D1 antag -36
O=C(CSc1ccc(-c2cccnc2)nn1)Nc1ccc(F)c(F)c1	none
CC1=C(C(N)=O)C(c2ccccc2F)n2nc(-c3ccc(Cl)cc3)nc2N1 (centres undefined)	none (no result: D3 antag)
OC(CNCC1COc2ccccc2O1)COc1ccccc1F (centres undefined)	D3 antag -78.2
Cc1n[nH]c(C)c1CCCCOc1ccccc1	D1 antag -32.2
C(=C\c1ccccc1)/CN1CCN(C(c2cccs2)c2nnnn2Cc2ccccc2)CC1 (centres undefined)	D3 antag -73 (no result: D1 agonist, D1 antag, D1 PAM)
CC(C)(C)c1ccc(C(=O)NC2(C(F)(F)F)NC(=O)N(CCc3ccccc3)C2=O)cc1 (centres undefined)	none (no result: D3 antag)
COc1cc(Cc2nc3ccccc3n2C(C)c2nc3ccccc3[nH]2)cc(OC)c1 (centres undefined)	none (no result: D1 agonist, D1 antag, D1 PAM)
CCOC(=O)C1CCCN(Cc2ccc3c(c2)OCO3)C1 (centres undefined)	D3 antag -100
OC[C@@H]1CN(C2CCCC2)C[C@H](n2cnc3c(NC4CC4)ncnc32)O1	none (no result: D1 agonist, D1 antag, D1 PAM)
O=C(CSc1nnc(Cc2ccccc2)o1)N1CCCc2ccccc21	none
Cc1ccc(NS(=O)(=O)c2ccc3[nH]c(=O)oc3c2)cc1Cl	none
O=C(NCCC1=CCCCC1)c1cccc(S(=O)(=O)N2CCCCC2)c1	D1 antag -39
CCOC(=O)N=Nc1c(O)n(CC)c2ccccc12	none
Cc1ccccc1-c1nnn(C/C(N)=N/O)n1	none
O=CC(O)C1OC(=O)C(O)C1O (centres undefined)	none (no result: D1 agonist, D1 antag, D1 PAM)
N#Cc1nc(Cc2ccccc2)oc1NCc1ccccc1Cl	D3 antag inconclusive, D1 antag -37
CC(C)(C)NC(=O)c1cc(-c2ccccc2)n[nH]1	D1 antag -32
O=C(CSc1nnc(CNC(=O)c2ccccc2)o1)Nc1ccc2c(c1)OCO2	none
N#Cc1ccc(CSc2ccc(S(=O)(=O)N3CCCCCC3)cn2)cc1	none
Cc1ccc(C(=O)Nc2nnc(CC(=O)N/N=C/c3ccc(O)c(O)c3)s2)cc1	none
Cc1ccccc1NC(=O)c1ccccc1NC(=O)c1cccs1	none
CCOC(=O)N1CCN(S(=O)(=O)c2ccc(C(=O)N(CCCN(C)C)c3nc4ccc(OC)cc4s3)cc2)CC1	none
COc1ccc(S(=O)(=O)N(CC(=O)NC2CC2)c2ccc(C)cc2)cc1	none
CC(=O)c1ccc(N2C(=O)N(Cc3cc(C)ccc3C)c3ccccc3S2(=O)=O)cc1	none (no result: D3 antag)
COc1ccc(CCNC(=O)C2CCC(=O)N2CCc2ccccc2)cc1OC (centres undefined)	D1 antag -32
Cc1cc(C)cc(NC(=O)CCCc2nc(-c3ccco3)no2)c1	none (no result: D3 antag)
